L3MBTL1 block: inhibitors of human L3MBTL1; Q9Y468; AlphaScreen L3MBTL1–H3K9me1 peptide binding; Potency, µM (top dose mostly 57.1 µM), for the others: at the top dose activity, negative = inhibition, actives largely listed as inhibitors; actives 0.66% (n = 230,000); AID 485360; also: % is scaled to controls: 0 for no effect and ±100 for the full control effect; nearly all actives have a fitted effect of over 60% in size
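Read-out is AlphaScreen signal from streptavidin donor and nickel chelate acceptor beads (10 ug/mL final each) bridging L3MBTL1 (50 nM) and biotinylated K9-monomethylated H3(1-15) peptide (75 nM), after 30 min compound exposure at room temperature.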
JMJD2A Tudor inh: JMJD2A Tudor domain (human) inhibition; actives 4.4% (n = 390,000); AID 504339; AlphaScreen JMJD2A-Tudor / H3K4me3 peptide binding; Potency, µM (doses to about 114 µM), for the others: at the highest dose activity change, negative = inhibition, actives largely listed as inhibitors; also: % is scaled to controls: 0 for no effect and ±100 for the full control effect; nearly all actives have a fitted effect of over 50% in size
HP1b chromo inh: blocks HP1-beta chromodomain binding to methylated histone tails; Potency, µM (titrated, usually from 114 µM), for inactives: at the highest dose activity change, negative = inhibition, actives largely listed as inhibitors; actives 0.56% (n = 390,000); AlphaScreen HP1-beta / biotin-H3K9me3 peptide binding; P83916; AID 540317; also: nearly all actives have a fitted effect of over 70% in size
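AlphaScreen: HP1-beta (50 nM) preformed 30 min with biotin-H3(1-18)K9me3 peptide (50 nM) in PBS pH 7.4, 0.01% Tween-20. Compound added for 30 min at RT, then streptavidin donor/nickel chelate acceptor beads (10 ug/mL) for 30 min.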
BAZ2B block: blocks human BAZ2B. AlphaScreen BAZ2B-H3K14Ac peptide displacement. Potency, µM (top dose mostly 114 µM), for inactives: at the top dose activity change, negative = inhibition, actives largely listed as inhibitors. actives 4.4% (n = 360,000). AID 504333; also: % is scaled to controls: 0 for no effect and ±100 for the full control effect; nearly all actives have a fitted effect of over 60% in size
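Compounds, titrated to a top concentration of 110 uM, were incubated 30 min at room temperature with preformed BAZ2B/acetyl-K14 H3 peptide complex (50 nM each). Proximity signal was measured by AlphaScreen after 20 min with beads.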
G9a block: inhibitors of human histone lysine methyltransferase G9a; G9a H3K9 monomethylation, AlphaScreen, 2 h; Potency, µM (series often up to 102 µM), for the others: at the top dose activity, negative = inhibition, actives largely listed as inhibitors; actives 8.8% (n = 350,000); AID 504332; also: % is scaled to controls: 0 for no effect and ±100 for the full control effect; nearly all actives have a fitted effect of over 75% in size
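Signal arises when biotinylated H3K9 peptide, once monomethylated, bridges streptavidin donor and antibody-captured acceptor beads. Enzyme at 20 nM was preincubated 15 min with test compounds; peptide 500 nM and SAM 20 uM then reacted for 2 h.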
Sfp PPTase inh: Sfp phosphopantetheinyl transferase inhibition; Q9F4F7; AID 1490; actives 3.5% (n = 310,000); Potency, µM, for inactives: largest response in the series, negative = inhibition, actives largely listed as inhibitors; Biochemical Sfp PPTase activity, qHTS;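 also: the enzyme is Sfp with the accession as filed and its product quenches rhodamine fluorescence; 0% = enzyme reaction without inhibitor and -100% = no enzyme wells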
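With Hepes-Na pH 7.6 buffer containing 10 mM MgCl2, Sfp (15 nM) modified BHQ-2-YbbR (12.5 uM) using rhodamine-CoA (5 uM). Two reads 30 minutes apart at 525/598 nm yielded each well's rate.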
* hit, by the source's call; ? = inconclusive; . = no result given; [ ] = remark or other dose. Hits are enriched below; roughly 12% of the tested compounds scored in any of these assays. Calls follow the shape of the dose curve; as a rule, active = well fitted curve in the direction sought with a large enough effect; inconclusive = small, poorly fitted or top-dose-only effect, or another doubt; inactive = no such curve, though single readings can be large; an effect the other way counts as inactive or inconclusive. Potency is read from the fitted curve at half-maximal effect.

SMILES | L3MBTL1 block | JMJD2A Tudor inh | HP1b chromo inh | BAZ2B block | G9a block | Sfp PPTase inh
CCN(CC)S(=O)(=O)c1cccc(C(=O)N/N=C(\C)c2ccc(O)cc2O)c1 | 14µM* | ? | 30% | 8.9µM* | 28% | 16%
Cc1ccc(CNC(=O)c2sc3nc4n(c(=O)c3c2C)CCCC4)cc1 | . | ? | 21% | 50µM* | ? | .
CCC1=Nc2cc(C(=O)NC3CCCC3)ccc2Sc2ccc(Br)cc21 | . | -23% | 6% | -30% | -5%[59 µM] | .
COc1cc(-c2nnc3n(CCc4ccccc4)c(=O)c4ccccc4n23)cc(OC)c1OC | -2% | 0% | 16% | 7% | 18µM* | -9%
Oc1ccccc1NCC(O)Cn1ccc2ccccc21 (stereo unspecified) | -8% | 2.8µM* | -73% | 50µM* | 28µM* | -27%
Cc1cccc(CC2CC(=O)N(c3ccc([N+](=O)[O-])cc3)C2=O)c1 (stereo unspecified) | . | -15% | 23% | -25% | -5% | 9%
Cc1ccc(N2CCN(C(=O)c3ccccc3)CC2)c(C)c1 | 8% | ? | 33% | -3% | 5%[59 µM] | 12%
Cc1cccn2c(=O)c3cc(C#N)c(=NC(=O)c4ccccc4)n(Cc4ccco4)c3nc12 | . | -28% | 14% | . | . | .
C=CCOc1ccc(C2c3c(oc4ccccc4c3=O)C(=O)N2CCCN2CCOCC2)cc1 (stereo unspecified) | 3% | -9% | -1% | -30% | 50µM* | -6%
O=C(O)/C(=C/c1ccco1)NC(=O)c1ccc(Br)o1 | ? | -26% | 13% | -5% | 45µM* | -14%
C=CCn1c(SCC(=O)NC2CCCC2)nc2c([nH]c3ccccc32)c1=O | . | 6% | 21% | -4% | 19% | -5%
Cc1cccc(-n2c(SCC(=O)c3ccccc3)nnc2-c2ccc(Br)cc2)c1 | . | -5% | 34% | 0% | 1%[59 µM] | .
CCn1c(SC)nnc1-c1nn(-c2ccccc2)ccc1=O | 11% | 4µM* | ? | ? | 5µM* | 6%
CCOc1ncccc1C(=O)Nc1cc(S(=O)(=O)N2CCCCC2)ccc1OC | -3% | -18% | 21%[57 µM] | 13% | 10µM* | .
CCOC(=O)c1cc2c(=O)n3ccccc3nc2n(CCCOC)c1=NC(=O)c1cccnc1 | ? | . | . | 10% | 10µM* | -6%
Cc1cccc(N2CCN(Cc3oc(CO)cc(=O)c3O)CC2)c1C | . | ? | 25% | -37% | 5%[12.7 µM] | -21%
NC(=O)CSc1nnc(-c2ccco2)n1-c1ccccc1 | . | 7% | 58% | -9% | 19%[0.501 µM] | 7%
COc1ccc(S(N)(=O)=O)cc1C(=O)NCC(C)(C)N1CCOCC1 | . | -13% | -3% | -20% | 8% | 24%
CC(C)CC(C(=O)OCC(=O)c1c(N)n(C)c(=O)n(C)c1=O)N1C(=O)c2ccccc2C1=O (stereo unspecified) | -3% | -31% | 18% | -29% | 11µM* | -17%
O=C(O)CCCCN1C(=O)/C(=C\c2ccc(OCc3ccccc3)c(OCc3ccccc3)c2)SC1=S | . | 18µM* | ? | 32µM* | -22% | -25%
COc1ccc(C)cc1S(=O)(=O)N(C)CC(=O)N1CCC(C(N)=O)CC1 | -1% | 8% | 45% | -7% | . | 19%
Cc1ccc(Nc2c(-c3c[nH]c4ccccc34)nc3ccccn23)cc1 | . | 22µM* | ? | 18µM* | 28µM* | .
COC(=O)C1=C(C)N(Cc2ccco2)C(=O)/C1=C\c1ccc([N+](=O)[O-])cc1 | -3% | ? | -9% | ? | 18µM* | 20µM*
COc1cccc(NC2=C(C#N)C(=O)NC(c3cccc(OC)c3O)S2)c1 (stereo unspecified) | -5% | -8% | 22% | -27% | 45µM* | 25µM*
CSc1ccc(/C=N/NC(=O)c2ccc(-n3cnnn3)cc2)cc1 | 9% | -41% | 25% | ? | ? | .
Cc1ccc(S(=O)(=O)NCCC(=O)N2CCC(Cc3ccccc3)CC2)cc1 | 4% | -9% | 45% | 11% | 19%[0.501 µM] | .
COC(=O)CNC(=O)/C=C/c1cc(Br)ccc1OC | . | -3% | 40% | -4% | -32% | 8%
COC(=O)C(NC(=O)c1ccccc1)(Nc1nccs1)C(F)(F)F (stereo unspecified) | -8% | -24% | 26% | 0% | -1% | 2%
